Test results as given in PubChem BioAssay AID504333 (National Center for Advancing Translational Sciences (NCATS), 2011).
About 16,000 (4.4%) of roughly 360,000 compounds were called active. Not shown: some 9% with an inconclusive outcome. The entries come from a sample that favours actives as a whole. A number with no mark means an inactive call. Calls follow the shape of the dose curve; as a rule, active = well fitted inhibition curve with a large enough effect; inconclusive = small, poorly fitted or top-dose-only effect; inactive = no such curve, though single readings can be large or run the other way.

Each molecule was assayed against Bromodomain adjacent to zinc finger domain protein 2B (Homo sapiens) (UniProt Q9UIF8) (assay: qHTS Assay for Inhibitors of BAZ2B). Conditions: AlphaScreen BAZ2B-H3K14Ac peptide displacement; series mostly up to 114 µM; activity change, negative = inhibition: at the top concentration.
In short: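 AlphaScreen displacement: compounds (up to 110uM) incubated 30 min at room temperature with a preformed 50 nM BAZ2B/50 nM biotinylated H3K14Ac peptide complex in PBS pH 7.4 with Tween-20. Donor and acceptor beads at 10 ug/mL final added, 20 min light-protected before reading.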
% is scaled to controls: 0 for no effect and ±100 for the full control effect; potency is read from the fitted curve at half-maximal effect.
Also: nearly all actives have a fitted effect of over 60% in size.

Chain of Bromodomain adjacent to zinc finger domain protein 2B (Homo sapiens) (Q9UIF8 whole entry, looked up, the tested form may be a part): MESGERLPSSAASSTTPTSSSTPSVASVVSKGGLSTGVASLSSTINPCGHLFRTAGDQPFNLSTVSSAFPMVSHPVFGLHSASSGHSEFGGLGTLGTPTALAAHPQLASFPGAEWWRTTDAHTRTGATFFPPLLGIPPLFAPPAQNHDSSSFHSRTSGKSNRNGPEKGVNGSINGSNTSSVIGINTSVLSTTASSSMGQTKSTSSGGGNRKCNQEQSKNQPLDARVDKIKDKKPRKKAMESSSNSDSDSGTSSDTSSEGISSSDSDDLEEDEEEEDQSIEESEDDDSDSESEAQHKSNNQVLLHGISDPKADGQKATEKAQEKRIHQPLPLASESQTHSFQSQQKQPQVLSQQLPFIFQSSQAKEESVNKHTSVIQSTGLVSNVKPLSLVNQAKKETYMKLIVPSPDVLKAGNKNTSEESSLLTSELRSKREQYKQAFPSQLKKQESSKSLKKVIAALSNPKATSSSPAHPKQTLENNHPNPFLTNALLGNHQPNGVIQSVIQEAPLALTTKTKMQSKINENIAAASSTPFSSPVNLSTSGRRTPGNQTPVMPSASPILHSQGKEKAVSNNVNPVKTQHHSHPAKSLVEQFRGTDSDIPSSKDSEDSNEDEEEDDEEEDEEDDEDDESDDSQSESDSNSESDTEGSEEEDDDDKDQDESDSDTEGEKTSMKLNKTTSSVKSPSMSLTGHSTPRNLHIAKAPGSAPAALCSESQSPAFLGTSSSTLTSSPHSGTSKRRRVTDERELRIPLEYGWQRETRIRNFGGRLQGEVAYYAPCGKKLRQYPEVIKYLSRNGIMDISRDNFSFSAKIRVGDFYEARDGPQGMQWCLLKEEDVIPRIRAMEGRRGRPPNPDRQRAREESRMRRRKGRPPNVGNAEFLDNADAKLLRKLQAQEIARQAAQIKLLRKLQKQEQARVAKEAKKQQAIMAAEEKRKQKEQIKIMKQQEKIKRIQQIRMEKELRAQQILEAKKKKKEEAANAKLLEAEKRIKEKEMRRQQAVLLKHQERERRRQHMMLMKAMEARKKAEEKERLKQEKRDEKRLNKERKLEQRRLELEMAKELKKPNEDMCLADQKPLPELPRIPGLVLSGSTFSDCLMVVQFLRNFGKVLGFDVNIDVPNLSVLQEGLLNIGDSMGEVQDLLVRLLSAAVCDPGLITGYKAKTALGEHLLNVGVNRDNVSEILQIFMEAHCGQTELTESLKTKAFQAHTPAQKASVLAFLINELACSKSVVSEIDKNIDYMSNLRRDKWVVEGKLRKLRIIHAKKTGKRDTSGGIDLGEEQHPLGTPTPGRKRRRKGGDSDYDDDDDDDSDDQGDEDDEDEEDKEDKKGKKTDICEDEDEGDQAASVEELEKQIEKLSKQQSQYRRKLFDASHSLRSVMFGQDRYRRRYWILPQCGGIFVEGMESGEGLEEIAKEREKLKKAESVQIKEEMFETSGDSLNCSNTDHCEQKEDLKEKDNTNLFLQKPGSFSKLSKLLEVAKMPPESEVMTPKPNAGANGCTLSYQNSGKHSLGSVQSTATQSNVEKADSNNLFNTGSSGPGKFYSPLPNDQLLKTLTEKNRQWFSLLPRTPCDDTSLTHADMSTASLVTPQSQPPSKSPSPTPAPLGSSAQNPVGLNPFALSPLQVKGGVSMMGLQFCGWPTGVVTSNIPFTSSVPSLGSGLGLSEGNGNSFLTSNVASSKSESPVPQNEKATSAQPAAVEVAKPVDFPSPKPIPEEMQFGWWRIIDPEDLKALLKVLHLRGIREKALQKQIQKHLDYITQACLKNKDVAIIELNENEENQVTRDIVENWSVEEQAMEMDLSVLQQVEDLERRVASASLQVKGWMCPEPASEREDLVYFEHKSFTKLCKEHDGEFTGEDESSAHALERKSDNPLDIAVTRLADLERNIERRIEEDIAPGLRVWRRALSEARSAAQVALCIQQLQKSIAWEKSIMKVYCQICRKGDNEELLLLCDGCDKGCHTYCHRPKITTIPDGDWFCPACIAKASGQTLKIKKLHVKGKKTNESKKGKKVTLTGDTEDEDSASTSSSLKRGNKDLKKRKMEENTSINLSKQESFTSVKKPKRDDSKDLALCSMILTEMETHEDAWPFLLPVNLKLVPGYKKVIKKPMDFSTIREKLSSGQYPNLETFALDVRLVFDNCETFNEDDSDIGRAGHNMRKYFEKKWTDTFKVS

SMILES | activity change, negative = inhibition | Potency
Cc1cc(/C=C2/SC(=O)N(CC(=O)OC(C)C)C2=O)c(C)n1C | -4.3% | 
Cc1ccc(SCC(=O)Nc2ccc3oc(-c4ccccc4F)nc3c2)cc1 | -16.5% | 
O=C(O)C(c1ccccc1)N1C(=O)/C(=C\c2ccc(-c3cccc(Cl)c3)o2)SC1=S (stereo unspecified) |  | 22.4 µM (active)
COc1ccccc1CCNC(=O)c1cccn1-c1nnc(N2CCCCC2)s1 | -16.4% | 
Cc1ccc(S(=O)(=O)c2nc(-c3ccco3)oc2SCC(=O)Nc2ccc(F)cc2)cc1 | -0.883% | 
CCCCn1c(=O)c(CCC(=O)OCC(=O)Nc2ccc(C)c(Cl)c2)nc2ccccc21 | -7.31% | 
O=C(NCCc1csc(-c2ccc(C(F)(F)F)cc2)n1)C(=O)Nc1ccc(F)c(Cl)c1 | 1.15% | 
Cc1c(CNC(C)c2ccccc2)c(C(=O)O)c(C)n1Cc1c(F)cccc1Cl (stereo unspecified) | -35.7% | 
CC(C)Cn1c(=O)c2ccccc2n2c(CCC(=O)N3CCN(c4cccc(Cl)c4)CC3)nnc12 | -0.869% | 
COC(=O)C1=CN(Cc2ccc(OC)cc2)C=C(C(=O)OC)C1c1ccc(O)c(OC)c1 | 11.4% | 
COc1ccc(NC(=O)C2CCN(c3ccc(Sc4ccc(C)cc4)nn3)CC2)c(OC)c1 | 1.5% | 
O=C(CN1C(=O)C2C3CCC(C3)C2C1=O)Oc1ccc2ccccc2c1 (stereo unspecified) | 8.38% | 
c1ccc(C(c2ccccc2)N2CCN(Cc3nnnn3C3CCCCC3)CC2)cc1 | 4.36% | 
COc1cc(Cl)ccc1Nc1ncc(C(=O)N2CCN(c3ccccc3OC)CC2)c2ccccc12 | -3.95% | 
Cc1ccc(CN2COc3cc(C)c4c(oc(=O)c5ccccc54)c3C2)cc1 | -9.36% | 
CCOC(=O)CNC(=O)N1c2ccccc2Sc2ccccc21 | 1.76% | 
Cc1ccc(S(=O)(=O)C(C#N)c2nc3ccccc3nc2N2CCCC2)cc1C (stereo unspecified) |  | 79.4 µM (active)
COc1ccc2c3c(c(=O)oc2c1OCC(=O)C(C)(C)C)CCCC3 |  | 79.4 µM (active)
CSc1ccc(CCNC(=O)c2cc(C)nc3c2c(C)nn3-c2cccc(F)c2)cc1 | 17.5% [at 57.1 µM] | 
COc1ccc(NC(=O)CSC2=Nc3ccccc3C3=NC(CC(=O)NCc4ccccc4OC)C(=O)N23)cc1Cl (stereo unspecified) | 3.52% | 
Cc1cc(/C=N/n2cnnc2)c(C)n1-c1cccc(C(=O)O)c1 |  | 35.5 µM (active)
Clc1cccc(-c2nc3nc4ccccc4nc3n2Cc2ccco2)c1 | -8.99% | 

SMILES | activity change, negative = inhibition | Potency
COc1ccc(OC)c(CNC(=O)c2c3c(nc4ccccc24)C(=O)N(C2CCCCC2)C3)c1 | -9.86% | 
O=C(CCCCCN1C(=O)c2cccc3cccc(c23)C1=O)NCc1ccco1 | 5.06% | 
CN(C)CCOCCOc1ccc(Cl)c2ccccc12 |  | 50.1 µM (active)
Cc1nnc(C)n1-c1ccc(C(=O)Nc2cccc(Br)c2)cc1 | 1.73% | 
O=C(Nc1ccc(Oc2ccccc2)cc1)C1CCN(S(=O)(=O)c2ccc(Cl)cc2)CC1 | -2.4% | 
COc1ccc(CCNC(=O)c2cc3cccc4c3n2CC(C)S4)c(OC)c1OC (stereo unspecified) | -15.7% | 
Cc1ccc(C)c(N2CCN(C(=O)C3CCC(CNS(=O)(=O)c4cccs4)CC3)CC2)c1 (stereo unspecified) | -36.8% | 
Cc1cccc(N2CCN(C(=O)c3cc4c(=O)oc5ccccc5c4s3)CC2C)c1 (stereo unspecified) | -9.52% | 
CCOc1ccccc1CNC(=O)c1cnc2c(-c3ccc(OCC)c(OCC)c3)c(C)nn2c1C | -19.4% | 
Cc1cccc(C(=O)N2CCc3cc(CNC(=O)Cc4ccc(F)cc4)ccc32)c1 | -4.43% | 
Cc1ccc(C(=O)N/N=C\c2cc(Br)c(Br)o2)cn1 |  | 50.1 µM (active)
Clc1c(OCCCn2ccnc2)ccc2ccccc12 |  | 39.8 µM (active)
Cc1ccccc1CN1CCC(CNC(=O)c2c(C)oc3ncnc(N4CCCCC4)c23)CC1 | 1.59% [at 57.1 µM] | 
Cc1ccc(F)cc1NC(=O)CCSc1nc(-c2ccco2)cc(C(F)(F)F)n1 | -4.98% | 
CCn1c2ccccc2c2cc(NC(=O)COC(=O)c3ccccc3Br)ccc21 | -36.9% | 
COC(=O)c1cnc(Nc2cc(C)ccc2OC)c2ccccc12 | 32.2% | 
CC(=O)Nc1cccc(NC(=O)CSc2cn(CC(=O)N3CCCC3)c3ccccc23)c1 | -15.1% | 
CCCCN1C(=O)C(C)=C(C)C1OCCc1ccc(OC)c(OC)c1 (stereo unspecified) | 13.3% | 
Cc1c(CCC(=O)N[C@@H](CC(C)C)C(=O)O)c(=O)oc2c(C)c3oc4c(c3cc12)CCCC4 | 2.36% | 
COc1ccc(S(=O)(=O)NCC(c2ccc(C)cc2)N2CCN(C)CC2)cc1OC (stereo unspecified) | 29.4% | 
Cc1csc(Nc2ccc(Cl)cc2)[n+]1-c1ccc(Cl)cc1 |  | 12.6 µM (active)
O=[N+]([O-])c1cc(Br)c(O)c(/C=N/Nc2nc3ccccc3s2)c1 |  | 35.5 µM (active)

SMILES | activity change, negative = inhibition | Potency
Cc1ccc(Cn2c(C)c3cnn(CC(=O)NCc4ccccc4)c(=O)c3c2C)cc1 | -27.3% | 
CN(C)c1ccc(C(CNC(=O)c2ccc(F)cc2)c2c[nH]c3ccccc23)cc1 (stereo unspecified) |  | 12.6 µM (active)
CCCN(C(=O)Cn1ncc2c([nH]c3ccc(C)cc32)c1=O)c1ccccc1C | 1.79% [at 57.1 µM] | 
CC(=O)c1ccc(N2CCN(C(=O)CCc3ccccc3)CC2)cc1 | 8.19% [at 0.457 µM] | 
CCOC(=O)c1ccc(NC(=O)c2csc3c2CCCCC3)cc1 | -0.642% | 
Cc1ccc(-n2ncc3c(NCCCn4ccnc4)ncnc32)cc1Cl |  | 44.7 µM (active)
O=C(NC1CCCC1)C(=O)c1c[nH]c2ccccc12 | -21.7% | 
Nc1cc(N)nc(SCc2ccc(Cl)cc2)n1 | -2.43% | 
COc1ccc(Cc2nnc(N/N=C/c3ccccc3O)[nH]c2=O)cc1OC |  | 6.31 µM (active)
COc1ccc(-c2cn3nc(N4CCC(C(=O)Nc5cccc(C)c5C)CC4)sc3n2)cc1 | 0.408% | 
Cc1ccc(-n2nc(C)c(C(=O)O)c2-n2cccc2)cc1 |  | 50.1 µM (active)
Cc1cccc(C(=O)Nc2ccccc2N2CCN(c3ccc(F)cc3)CC2)c1 | -8.8% | 
COc1ccc(-c2cc(NCc3ccc(F)cc3)n3cnnc3n2)cc1 | -2.56% | 
O=C(NNS(=O)(=O)c1ccc(F)cc1)c1cnccn1 |  | 79.4 µM (active)
COc1ccc(N2CCN(C(=O)C3CCN(C(=O)c4ccccc4Cl)CC3)CC2)cc1 | 1.59% | 
O=Cc1c(Nc2ccccc2Cl)nc2ccccn2c1=O |  | 50.1 µM (active)
C=CC[n+]1c(-c2ccc(C)cc2)csc1NNC(=O)Nc1ccccc1 |  | 31.6 µM (active)
CC1CC(=O)Nc2ccccc2N1S(=O)(=O)c1cccs1 (stereo unspecified) | 2.06% | 
Cc1cccc(N2CCN(Cc3c(C)n(C)n(-c4ccccc4)c3=O)CC2)c1C | 5.93% | 
C/C=C/c1ccc(OCCCCN2CCC(C)CC2)c(OC)c1 |  | 35.5 µM (active)
Cc1cc(C)c(NC(=O)CN2C(=O)c3cccnc3Oc3ccc(Cl)cc32)c(C)c1 | 0.446% | 
N[C@@H](Cc1ccccc1)C(=O)N1CCOCC1 | -4.8% | 
